Assay results: PubChem BioAssay (EPA / NIEHS)
Activity calls are given as the source filed them. The calls were made as follows: active = hit-call score of the fitted dose curve at least 0.9, where 1 is the maximum; inactive = score below 0.9.

These compounds were tested on urokinase plasminogen activator (uPA), PLAU (gene 5328) (assay: BSK_KF3CT_uPA: BioMAP Diversity Plus: KF3CT Assay for urokinase plasminogen activator (uPA) Biomarker Activity (AID 2283075)). Settings: primary human keratinocytes with fibroblasts; actives raise or lower the signal.
Method in brief: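 Human keratinocyte plus foreskin fibroblast primary co-culture exposed to chemical for 24 h. uPA levels were quantified by ELISA, and activity was fitted bidirectionally against a DMSO negative-control baseline.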

SMILES	outcome	AC50
c1ccc2occc2c1	inactive	–
C#CC(O)C(CC)CCCC (stereo not given)	inactive	–
NC=O	inactive	–
COC(=O)CCC(=O)OC	inactive	–
CCC(C)N(C)C(=O)c1cc2ccccc2c(-c2ccccc2Cl)n1 (stereo not given)	inactive	–
CCN(CC)CCOc1ccc(C(=C(Cl)c2ccccc2)c2ccccc2)cc1	–	13.7 µM (active)
O=Cc1ccccc1C=O	inactive	–
CCCC[C@H]1CN(CC2CCOCC2)C(=O)OC12CCN(C1(C)CCN(C(=O)c3c(C)ncnc3C)CC1)CC2	inactive	–
CCCCCCC(CCCCCCCCCCC(=O)OCC(COC(C)=O)OC(C)=O)OC(C)=O (stereo not given)	inactive	–
O=C1c2c(O)cccc2Cc2cccc(O)c21	–	27.8 µM (active)
CC(C)(O)c1ccc(CNC(=O)c2cccnc2Oc2ccc(F)cc2)cc1	inactive	–
Cn1cnc2c1c(=O)[nH]c(=O)n2C	inactive	–
Oc1ccccc1O	–	20 µM (active)
CCCCCCCCCC[N+](C)(C)[O-]	inactive	–
O=C(N[C@@H](c1ccccc1)[C@@H]1CCCCN1)c1cccc(C(F)(F)F)c1Cl	–	32.5 µM (active)
O=C1OC(c2ccc(O)cc2)(c2ccc(O)cc2)c2ccccc21	inactive	–
CC1=C(C)S(=O)(=O)CCS1(=O)=O	inactive	–
O=C(Oc1ccccc1)c1cccc(C(=O)Oc2ccccc2)c1	inactive	–
CC(C)c1cccc(C(C)C)c1NC(=O)NS(=O)(=O)c1cc(C(C)(C)O)co1	inactive	–
Cc1ccc(-c2cc(C(F)(F)F)nn2-c2ccc(S(N)(=O)=O)cc2)cc1	inactive	–
OCC(CO)n1cnc(-c2ccc(F)cc2)c1-c1ccnc(Oc2ccccc2)n1	inactive	–
C=CCCCCCCCCCCCC	inactive	–
O=C(O)c1cccnc1	inactive	–
Cc1occc(=O)c1O	inactive	–
CC(=O)O	inactive	–
CCCCC(CC)COC(=O)CCCCCCCC(=O)OCC(CC)CCCC (stereo not given)	inactive	–
COc1ccc(OC(F)(F)F)cc1CN[C@H]1CCCN[C@H]1c1ccccc1	inactive	–
CSc1ccc(Oc2ccc(S(N)(=O)=O)cc2CN(C)C)cc1C	inactive	–
O=NO	inactive	–
C=CCc1ccc(OC)c(OC)c1	inactive	–

The compounds below were run on CD40, CD40 (gene 958) (assay: BSK_LPS_CD40: BioMAP Diversity Plus: LPS Assay for CD40 Biomarker Activity (AID 2283076)). Settings: primary human HUVEC with PBMC; actives raise or lower the signal.
Method in brief: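 Primary human umbilical vein endothelial cells co-cultured with peripheral blood mononuclear cells, LPS-stimulated, were dosed with chemical and read 24 h later. CD40 levels were measured by ELISA and fitted bidirectionally against DMSO as negative control and baseline.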

SMILES	outcome	AC50
c1ccc2occc2c1	inactive	–
C#CC(O)C(CC)CCCC (stereo not given)	inactive	–
NC=O	inactive	–
COC(=O)CCC(=O)OC	inactive	–
CCC(C)N(C)C(=O)c1cc2ccccc2c(-c2ccccc2Cl)n1 (stereo not given)	inactive	–
CCN(CC)CCOc1ccc(C(=C(Cl)c2ccccc2)c2ccccc2)cc1	–	8.67 µM (active)
O=Cc1ccccc1C=O	inactive	–
CCCC[C@H]1CN(CC2CCOCC2)C(=O)OC12CCN(C1(C)CCN(C(=O)c3c(C)ncnc3C)CC1)CC2	inactive	–
CCCCCCC(CCCCCCCCCCC(=O)OCC(COC(C)=O)OC(C)=O)OC(C)=O (stereo not given)	inactive	–
O=C1c2c(O)cccc2Cc2cccc(O)c21	inactive	–
CC(C)(O)c1ccc(CNC(=O)c2cccnc2Oc2ccc(F)cc2)cc1	inactive	–
Cn1cnc2c1c(=O)[nH]c(=O)n2C	inactive	–
Oc1ccccc1O	–	7.33 µM (active)
CCCCCCCCCC[N+](C)(C)[O-]	inactive	–
O=C(N[C@@H](c1ccccc1)[C@@H]1CCCCN1)c1cccc(C(F)(F)F)c1Cl	–	20 µM (active)
O=C1OC(c2ccc(O)cc2)(c2ccc(O)cc2)c2ccccc21	–	31.5 µM (active)
CC1=C(C)S(=O)(=O)CCS1(=O)=O	–	4.33 µM (active)
O=C(Oc1ccccc1)c1cccc(C(=O)Oc2ccccc2)c1	inactive	–
CC(C)c1cccc(C(C)C)c1NC(=O)NS(=O)(=O)c1cc(C(C)(C)O)co1	inactive	–
Cc1ccc(-c2cc(C(F)(F)F)nn2-c2ccc(S(N)(=O)=O)cc2)cc1	–	26.6 µM (active)
OCC(CO)n1cnc(-c2ccc(F)cc2)c1-c1ccnc(Oc2ccccc2)n1	inactive	–
C=CCCCCCCCCCCCC	inactive	–
O=C(O)c1cccnc1	inactive	–
Cc1occc(=O)c1O	inactive	–
CC(=O)O	inactive	–
CCCCC(CC)COC(=O)CCCCCCCC(=O)OCC(CC)CCCC (stereo not given)	inactive	–
COc1ccc(OC(F)(F)F)cc1CN[C@H]1CCCN[C@H]1c1ccccc1	–	26.6 µM (active)
CSc1ccc(Oc2ccc(S(N)(=O)=O)cc2CN(C)C)cc1C	inactive	–
O=NO	inactive	–
C=CCc1ccc(OC)c(OC)c1	inactive	–

What follows are compounds tested on E-selectin (Homo sapiens) (UniProt P16581) (assay: BSK_LPS_Eselectin: BioMAP Diversity Plus: LPS Assay for Eselectin Biomarker Activity (AID 2283077)). Settings: primary human HUVEC with PBMC; actives raise or lower the signal.
Method in brief: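 Human umbilical vein endothelial cells co-cultured with peripheral blood mononuclear cells under LPS stimulation; E-selectin measured by ELISA 24 h after chemical dosing. Activity fitted bidirectionally against DMSO as negative control and baseline.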

Chain of E-selectin (Homo sapiens) (P16581 whole entry, looked up): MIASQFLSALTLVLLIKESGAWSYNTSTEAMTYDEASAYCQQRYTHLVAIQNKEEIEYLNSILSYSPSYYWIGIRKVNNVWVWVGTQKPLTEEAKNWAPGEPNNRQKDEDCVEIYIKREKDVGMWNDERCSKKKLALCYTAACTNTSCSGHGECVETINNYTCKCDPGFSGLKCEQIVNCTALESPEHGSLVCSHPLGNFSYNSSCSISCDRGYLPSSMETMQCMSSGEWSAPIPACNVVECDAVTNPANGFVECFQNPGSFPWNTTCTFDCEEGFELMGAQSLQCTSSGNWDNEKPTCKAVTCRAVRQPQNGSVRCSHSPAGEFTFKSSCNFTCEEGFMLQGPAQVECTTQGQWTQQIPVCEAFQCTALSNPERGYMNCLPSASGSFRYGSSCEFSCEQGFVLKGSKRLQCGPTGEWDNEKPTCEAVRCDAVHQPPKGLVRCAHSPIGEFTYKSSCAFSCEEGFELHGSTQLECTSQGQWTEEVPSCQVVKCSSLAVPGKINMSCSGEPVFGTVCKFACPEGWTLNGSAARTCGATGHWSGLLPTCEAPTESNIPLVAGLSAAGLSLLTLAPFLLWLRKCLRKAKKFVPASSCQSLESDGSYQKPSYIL

SMILES	outcome	AC50
c1ccc2occc2c1	inactive	–
C#CC(O)C(CC)CCCC (stereo not given)	inactive	–
NC=O	inactive	–
COC(=O)CCC(=O)OC	inactive	–
CCC(C)N(C)C(=O)c1cc2ccccc2c(-c2ccccc2Cl)n1 (stereo not given)	inactive	–
CCN(CC)CCOc1ccc(C(=C(Cl)c2ccccc2)c2ccccc2)cc1	–	13.3 µM (active)
O=Cc1ccccc1C=O	inactive	–
CCCC[C@H]1CN(CC2CCOCC2)C(=O)OC12CCN(C1(C)CCN(C(=O)c3c(C)ncnc3C)CC1)CC2	inactive	–
CCCCCCC(CCCCCCCCCCC(=O)OCC(COC(C)=O)OC(C)=O)OC(C)=O (stereo not given)	inactive	–
O=C1c2c(O)cccc2Cc2cccc(O)c21	inactive	–
CC(C)(O)c1ccc(CNC(=O)c2cccnc2Oc2ccc(F)cc2)cc1	inactive	–
Cn1cnc2c1c(=O)[nH]c(=O)n2C	inactive	–
Oc1ccccc1O	inactive	–
CCCCCCCCCC[N+](C)(C)[O-]	inactive	–
O=C(N[C@@H](c1ccccc1)[C@@H]1CCCCN1)c1cccc(C(F)(F)F)c1Cl	–	5.55 µM (active)
O=C1OC(c2ccc(O)cc2)(c2ccc(O)cc2)c2ccccc21	inactive	–
CC1=C(C)S(=O)(=O)CCS1(=O)=O	inactive	–
O=C(Oc1ccccc1)c1cccc(C(=O)Oc2ccccc2)c1	inactive	–
CC(C)c1cccc(C(C)C)c1NC(=O)NS(=O)(=O)c1cc(C(C)(C)O)co1	–	0.148 µM (active)
Cc1ccc(-c2cc(C(F)(F)F)nn2-c2ccc(S(N)(=O)=O)cc2)cc1	–	30.9 µM (active)
OCC(CO)n1cnc(-c2ccc(F)cc2)c1-c1ccnc(Oc2ccccc2)n1	–	1.09 µM (active)
C=CCCCCCCCCCCCC	inactive	–
O=C(O)c1cccnc1	inactive	–
Cc1occc(=O)c1O	inactive	–
CC(=O)O	inactive	–
CCCCC(CC)COC(=O)CCCCCCCC(=O)OCC(CC)CCCC (stereo not given)	inactive	–
COc1ccc(OC(F)(F)F)cc1CN[C@H]1CCCN[C@H]1c1ccccc1	inactive	–
CSc1ccc(Oc2ccc(S(N)(=O)=O)cc2CN(C)C)cc1C	inactive	–
O=NO	inactive	–
C=CCc1ccc(OC)c(OC)c1	inactive	–
